This test can be described thus: resazurin metabolic signal in HepG2 cells – cell-based, resazurin fluorescence, 24 h, PK04 Diversity Set, profiling panel (AID 1172). Further: test concentration not given here. The following applies: HepG2 viability, higher = more signal.
`CCOC(=O)C[C@H]1[C@H](OC(=O)Cc2ccc3c(c2)OCO3)[C@@H](NC(=O)c2ccc(-c3ccccc3)cc2)c2cc(OCCCO)ccc2N1C(=O)Cc1ccc(OC)cc1` returned a z-score of 0.366. Compound `C=CCNC(=O)[C@H]1[C@@H]2C(=O)O[C@@H](c3ccccc3)[C@@H](c3ccccc3)N2[C@@H](c2ccc(O)cc2)[C@]12C(=O)N(C(=O)OCCOC)c1ccc(C#CCNC(N)=O)cc12` showed a z-score of -0.173. In the case of `NCCCCCNC(=O)[C@@H]1C[C@@H]2C(=O)NCC(=O)N2[C@@H]1c1ccc(O)cc1`, the z-score was found to be 0.0154. `C[N+](C)(C)CCCC[C@@H]1NC(=O)[C@@H]2C[C@H](C(=O)NCCCCCN)[C@H](c3cccc(OCCO)c3)N2C1=O` gave a z-score of -0.85. Then `COc1cc(CO)cc(I)c1O[C@H]1C=C(C(=O)NCCO)C[C@@H](N(CCN2CCOCC2)C(=O)C2CCOC2)[C@@H]1O` (stereo not given in full), with 1.66; and `[N-]=[N+]=NCc1ccccc1[C@@H]1OC(c2ccc(OCCCO)cc2)=N[C@]1(Cc1ccccc1N=[N+]=[N-])C(=O)N1CCOCC1`, with -0.54. To `O=C1NCC(=O)N2[C@@H]1C[C@@H](C(=O)O)[C@H]2c1cccc(OCCO)c1` belongs 0.0195; to `COc1ccc([Si](C)(C)[C@H]2[C@H](CCO)O[C@@]3(C(=O)N(Cc4ccc(N5C(=O)COc6ccccc65)cc4)c4ccccc43)[C@@H]2C)cc1`, -1.97; to `O=C1c2ccccc2[C@@]2(Cc3ccccc3N(CCN3CCOCC3)C2=O)[C@H](c2ccc(CO)cc2)N1Cc1ccccc1`, -0.864. For the compound `COc1ccc([Si](C)(C)[C@@H]2[C@@H](CC(=O)N3Cc4ccccc4C[C@H]3CO)O[C@]3(C(=O)N(C)c4c(Br)cc(C)cc43)[C@H]2C)cc1`, the z-score was -2.26. Then `CCOC(=O)C[C@H]1[C@H](OC(=O)Cc2ccc3c(c2)OCO3)[C@@H](NC(=O)c2ccc3ccccc3c2)c2cc(OCCCO)ccc2N1C(=O)c1ccccc1`, with 0.898; and `CN1C(=O)C2C=CC(C(O)c3ccccc3)N(Nc3ccccc3)C2C1=O` (stereo not given), with -1.05. Compound `CC(C)c1ccc(NN2C(C(O)C(c3ccccc3)c3ccccc3)C=CC3C(=O)N(c4ccccc4)C(=O)C32)cc1` (stereo not given) showed a z-score of -1.49.

Compound `C=C(CCCC)C(=O)CC[C@H](OC(=O)c1cccnc1)c1ccccc1OCCO` displayed a z-score of 0.619. In the case of `CC(C)[C@@H](CO)NC(=O)[C@H]1[C@@H](c2ccccc2)N(c2ccccc2)O[C@@H]1C`, the z-score turned out to be 0.872. `CCOC(=O)[C@H]1CC=C2CC1C(=O)N1CCC[C@@H]1[C@@H]2O[Si](C)(C)C(C)(C)C` (stereo not given in full) returned a z-score of 0.706. As for `O=C(O)[C@@]1(CCS(=O)(=O)c2ccccc2)COC(c2ccc(OCCCO)cc2)=N1`, the z-score was determined as 0.444.

Regarding `CCOC(=O)[C@H]1C/C=C/C[C@H](C(=O)OCC)C(=O)O[C@H]2[C@@H](OC)O[C@H](CO)[C@@H](OC(=O)Nc3ccc(C#N)cc3)[C@@H]2OC1=O`, the z-score is -4.61. To `COCCOC(=O)N1C(=O)[C@@]2(c3cc(C#CC4=CCCCC4)ccc31)[C@H](C(=O)N1CCc3cc(OC)c(OC)cc3C1)[C@H]1C(=O)O[C@H](c3ccccc3)[C@H](c3ccccc3)N1[C@@H]2c1ccc(OCCO)cc1` belongs 0.149; to `C#CCN(CC=C(C)C)[C@H](CO)c1ccccc1`, 0.0941; to `COc1ccc(C(O)C2C=CC3C(=O)N(c4ccccc4)C(=O)C3N2Nc2ccccc2F)cc1OCc1ccccc1` (stereo not given), -0.299.

Compound `COc1ccc(C(=O)Nc2ccc(CN3C(=O)[C@@]4(O[C@@H](CC(=O)N5CCC[C@H]5CO)[C@H]([Si](C)(C)c5ccc(OC)cc5)[C@H]4C)c4ccccc43)cc2)cc1` returned a z-score of 0.294. `CCOC(=O)C=Cc1cc([N+](=O)[O-])ccc1O` showed a z-score of -0.495.

`CCOc1cc(C(O)C2C=CC3C(=O)N(c4ccccc4)C(=O)C3N2Nc2ccccc2)ccc1O` (stereo not given): the z-score was -0.147. Turning to `CCOC(=O)C[C@H]1[C@H](OC(=O)c2cc3ccccc3oc2=O)[C@@H](NC(=O)Cc2ccc(OC)cc2)c2cc(OCCCO)ccc2N1C(=O)c1ccccc1`, the z-score was -1.1. The compound `O=C(NCc1ccc(F)cc1)[C@H]1C[C@H]2C(=O)N[C@@H](Cc3ccccc3)C(=O)N2[C@H]1c1ccc(O)cc1` came in with a z-score of -0.354. To `O=C(c1ccccc1)N1Cc2ccccc2[C@@H]2OC(c3ccc(OCCCO)cc3)=N[C@]2(Cc2ccccc2)C1=O` belongs -0.448. To `COc1ccc(C(=O)Nc2ccc(CN3C(=O)[C@@]4(O[C@@H](CCO)[C@H]([Si](C)(C)c5ccc(OC)cc5)[C@H]4C)c4ccccc43)cc2)cc1` belongs -4.21. Consider `COc1ccc([Si](C)(C)[C@H]2[C@H](CCn3cc([C@H](O)c4ccccc4)nn3)O[C@@]3(C(=O)N(Cc4cccc(N5CCOC5=O)c4)c4ccccc43)[C@@H]2C)cc1`, for which the z-score was -0.332.

Take `CCCC=C(CCC)[C@@H](NS(=O)(=O)c1cccs1)c1ccc(C(=O)OC)cc1`: the z-score is -0.395. In turn, `O=C(NCc1ccccc1)[C@@]1(Cc2ccccc2)N=C(c2ccc(OCCCO)cc2)O[C@H]1c1ccccc1` displayed a z-score of -0.0664. In the case of `COC(=O)c1c(CC[C@@H](CO)NC(=O)N[C@@H](C)Cn2cc(C3(O)CCCCC3)nn2)oc(C(C)=O)c1C(=O)OC`, the z-score is -1.26. In the case of `O=C1O[C@H](c2ccccc2)[C@H](c2ccccc2)N2[C@H]1[C@@H](C(=O)O)[C@]1(C(=O)Nc3ccc(C#CCCO)cc31)[C@H]2c1ccc(O)cc1`, the z-score turned out to be 1.11.

As for `CC(C)C[C@H]1NC(=O)[C@@]23C(=O)N[C@@H](Cc4ccccc4)C2[C@H](C)[C@@]2(C)O[C@H]2C3/C=C/C/C=C\CNC(=O)[C@H](Cc2ccccc2)NC1=O` (stereo not given in full), the z-score came out at 0.183. Then `COc1ccc(C#Cc2ccc3c(c2)[C@]2(C(=O)N3)[C@H](c3ccccc3OCCO)N3[C@H](c4ccccc4)[C@H](c4ccccc4)OC(=O)[C@H]3[C@@H]2C(=O)O)cc1`, with 1.86.

The values are drawn from PubChem BioAssay.
